{"source": "PubChem BioAssay (NCATS)", "note": "Records with an inconclusive call do not appear. Activity calls are given as the source filed them. Calls follow the shape of the dose curve; as a rule, active = well fitted cell-killing curve with a large enough effect; inconclusive = small, poorly fitted or top-dose-only effect; inactive = no such curve, though single readings can be large or run the other way."}
{"experiment": "qHTS of pediatric cancer cell lines to identify multiple opportunities for drug repurposing: Primary screen for Rh30 cells (AID 1347107); also: nearly all actives have a fitted effect of over 75% in size", "settings": "Rh30 rhabdomyosarcoma viability, CellTiter-Glo luminescence, 48 h; series mostly up to 46 µM", "description": "Drug repurposing or repositioning has been offered as a strategy for drug development in oncology programs. This approach has special potential for childhood cancers and other rare or orphan diseases, where the expected return on new drug development has been a disincentive to pharmaceuticals.\nIn this project we exploit the poly-pharmacology of drugs to discover new indications via phenotypic screening of a panel of 19 well-characterized cell lines derived from solid tumors seen in children and adolescents. The goal is to identify approved drugs with previously unrecognized anticancer properties that has the potential to reveal new mechanisms and biological processes involved in carcinogenesis or drug resistance. We employed a titration-based paradigm (quantitative high-throughput screening or qHTS), where all compounds were tested at multiple concentrations for their effect on cell viability. Concentration-response curves (CRCs) were derived directly from the primary screen, and both potency and efficacy values were used to identify compounds with robust bioactivity profiles. We screened the NIH Chemical Genomics Center (NCGC) Pharmaceutical Collection (NPC) and Mechanism Interrogation Plate (MIPE) small molecule collections of approved and investigational compounds against these cell lines; and measured metabolically active cells after 48 hours of compound treatment as a proxy for cell viability.\nAssay Submitter: Nathalia J. Martinez, National Center for Advancing Translational Sciences, National Institutes of Health, Rockville, MD, USA; email: natalia.martinez@nih.gov\n[1] Shen, M et al. Quantitative high-throughput phenotypic screening of pediatric cancer cell lines identifies multiple opportunities for drug repurposing. Oncotarget 2017 Dec 19;9(4):4758-4772. PMID 29435139.\nThe cells were obtained from University of North Carolina (UNC), Pediatric Preclinical Testing Program (PPT), and Coriell Institute (CI).\nqHTS cell viability assay:\nCells were assayed in growth media at a density of 500-1,000 cells/well. Five microliters of cells were dispensed into 1,536-well, white, solid-bottom, TC-treated plates (Greiner Bio One) using a multidrop dispenser and incubated at 37 degrees C, 5% CO2, under a humidified atmosphere for 5 hours. Twenty-three nanoliters of compounds and controls (neutral control DMSO or positive control bortezomib at final concentration of 2.3 µM) were subsequently transferred by Kalypsys pintool. For primary screens, the MIPE collection was tested at 11-point dilutions (final concentrations range from 0.78 nM to 46 µM) and the NPC collection at 8-point dilutions (final concentrations range from 0.59 nM to 46 µM). Compounds tested in follow-up screens were assayed at 11-point dilutions. Cells were incubated for 48 hours, followed by addition of 3 µL of CellTiter-Glo (Promega). After a 15 min incubation at room temperature, samples were analyzed for luminescence intensity using a ViewLux High-throughput CCD imager equipped with clear filters."}
{"smiles": "Nc1ccccc1", "outcome": "inactive"}
{"smiles": "O=[N+]([O-])O[C@H]1CO[C@H]2[C@@H]1OC[C@H]2O[N+](=O)[O-]", "outcome": "inactive"}
{"smiles": "C=CCN1C[C@H](C)N([C@H](c2ccc(C(=O)N(CC)CC)cc2)c2cccc(OC)c2)C[C@H]1C", "outcome": "inactive"}
{"smiles": "CN1CC[C@]23c4c5ccc(O)c4O[C@H]2[C@@H](O)CC[C@H]3[C@H]1C5", "outcome": "inactive"}
{"smiles": "ClCCN1CCCC1", "outcome": "inactive"}
{"smiles": "O=C(CCCN1CCC2(CC1)C(=O)NCN2c1ccccc1)c1ccc(F)cc1", "outcome": "inactive"}
{"smiles": "COP(=S)(OC)Oc1ccc(S(=O)(=O)N(C)C)cc1", "outcome": "inactive"}
{"smiles": "Clc1ccc(C(c2ccc(Cl)cc2)C(Cl)(Cl)Cl)cc1", "outcome": "inactive"}
{"smiles": "c1ccc(N2CCNCC2)cc1", "outcome": "inactive"}
{"smiles": "CC(C)(C)NCC(O)c1cc(Cl)c(N)c(C(F)(F)F)c1", "note": "(stereo not given)", "outcome": "inactive"}
{"smiles": "CCC1(c2ccccc2)C(=O)N(COC)C(=O)N(COC)C1=O", "outcome": "inactive"}
{"smiles": "Clc1ccccc1N1CCNCC1", "outcome": "inactive"}
{"smiles": "C=C(C)[C@H]1CN[C@H](C(=O)O)[C@H]1CC(=O)O", "outcome": "inactive"}
{"smiles": "CC(C)(N)Cc1ccccc1Cl", "outcome": "inactive"}
{"smiles": "CC(C(=O)c1ccccc1)N(C)C", "note": "(stereo not given)", "outcome": "inactive"}
{"smiles": "CCCOC(=O)c1cncn1C(C)c1ccccc1", "note": "(stereo not given)", "outcome": "inactive"}
{"smiles": "O=C1c2ccccc2C(=O)C1C(=O)C(c1ccccc1)c1ccccc1", "outcome": "inactive"}
{"smiles": "CCc1cc2c(s1)-n1c(C)nnc1CN=C2c1ccccc1Cl", "outcome": "inactive"}
{"smiles": "CN1C(=O)COc2c(C(=O)NC3CN4CCC3CC4)cc(Cl)cc21", "note": "(stereo not given)", "outcome": "inactive"}
{"smiles": "O=P1(N(CCCl)CCCl)NCCCO1", "note": "(stereo not given)", "outcome": "inactive"}
{"smiles": "CC(=O)OCC1=C(C(=O)O)N2C(=O)[C@@H](N)[C@H]2SC1", "outcome": "inactive"}
{"smiles": "COC1CC(=C(c2cccs2)c2cccs2)C[N+](C)(C)C1", "note": "(stereo not given)", "outcome": "inactive"}
{"smiles": "CC[N+]1(CC)CCC(OC(=O)C(O)(c2ccccc2)c2ccccc2)C1", "note": "(stereo not given)", "outcome": "inactive"}
{"smiles": "C[C@]12CC[C@H]3[C@@H](CCC4=CC(=O)CC[C@@H]43)[C@@H]1CC[C@@H]2OC(=O)CCc1ccco1", "outcome": "inactive"}
{"smiles": "O=C1c2ccccc2C(=O)c2ccccc21", "outcome": "inactive"}
{"smiles": "CCC(C)(C)c1ccc(O)cc1", "outcome": "inactive"}
{"smiles": "CCC1(c2ccc(N)cc2)CCC(=O)NC1=O", "note": "(stereo not given)", "outcome": "inactive"}
{"smiles": "Clc1cccc(SC2CCNCC2)n1", "outcome": "inactive"}
{"smiles": "CN1C(=O)NC(=O)C(C)(C2=CCCCC2)C1=O", "note": "(stereo not given)", "outcome": "inactive"}
{"smiles": "CCN(CCO)CCn1c(Cc2ccccc2)nc2c1c(=O)n(C)c(=O)n2C", "outcome": "inactive"}
{"smiles": "c1ccc2c(c1)sc1ccccc12", "outcome": "inactive"}
{"smiles": "COc1ccc2c(c1OC)C(=O)O[C@H]2[C@@H]1c2cc3c(cc2CCN1C)OCO3", "outcome": "inactive"}
{"smiles": "COP(=S)(OC)Oc1ccc(SC)c(C)c1", "outcome": "inactive"}
{"smiles": "COc1cccc2c1C(=O)c1c(O)c3c(c(O)c1C2=O)C[C@@](O)(C(=O)CO)CC3OC1CC(N2CCOC(OC)C2)C(O)C(C)O1", "note": "(stereo not given in full)", "outcome": "inactive"}
{"smiles": "O=C(O)CCCc1ccc(N(CCCl)CCCl)cc1", "outcome": "inactive"}
{"smiles": "CC(C)c1c(CN(C)C(C)Cc2ccccc2)n(C)n(-c2ccccc2)c1=O", "note": "(stereo not given)", "outcome": "inactive"}
{"smiles": "C#C[C@]1(O)CC[C@H]2[C@@H]3CCC4=CC(=O)CC[C@]4(C)[C@H]3CC[C@@]21C", "outcome": "inactive"}
{"smiles": "CCOC(=O)CC(SP(=S)(OC)OC)C(=O)OCC", "note": "(stereo not given)", "outcome": "inactive"}
{"smiles": "CN1CC[C@]23c4c5ccc(O)c4O[C@H]2[C@@H](O)C=C[C@H]3[C@H]1C5", "outcome": "inactive"}
{"smiles": "NC(=O)CS(=O)C(c1ccccc1)c1ccccc1", "note": "(stereo not given)", "outcome": "inactive"}
